Results on 40 compounds are retold here after the supplement of paper PMC12339681.

Where a name gives a salt, the structure may show the parent alone.

This assay deals with PBMC-derived induced microglia-like cells (piMGLC). The experiment in a line: synaptosome phagocytic index relative to DMSO control (fraction of DMSO); higher = more phagocytosis. The settings on record: concentration: 10 uM (2 uM for compounds listed in Table S2); pretreatment time: 24 h; assay time: 3 h. Here is the method:
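PBMC-derived induced microglia-like cells (piMGLCs) in 96-well plates were pretreated for 24 h with CNS-penetrant library compounds (MedChemExpress HY-L028), mostly at 10 uM; Table S2 lists 9 compounds at 2 uM. pHrodo-Red-labelled human iPSC-neuron synaptosomes (3 ug/well) were then added for 3 h, and cells were fixed and imaged by confocal microscopy. Phagocytic index (synaptosome area / cell count, CellProfiler) is a mean over 3 replicate wells on different plates, normalized to the DMSO control. Compounds leaving <10% of DMSO cell count were marked toxic and given no value.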
For the compound `CN(C)CCc1c[nH]c2ccc(CS(=O)(=O)N3CCCC3)cc12` [Almotriptan_(malate)], the synaptosome phagocytic index was found to be 0.882.

With `CN1CCN2c3ncccc3Cc3ccccc3C2C1` (stereo not given) [Mirtazapine], the synaptosome phagocytic index came out at 1.1.

With `CCC(C)C(N)C(=O)NCCN1CCOCC1` (stereo not given) [LM11A-31_(dihydrochloride)], the synaptosome phagocytic index is 0.844.

As for `CN(Cc1cnc2nc(N)nc(N)c2n1)c1ccc(C(=O)N[C@@H](CCC(=O)O)C(=O)O)cc1` [Methotrexate], the synaptosome phagocytic index came to 1.02.

In the case of `Cc1cc(NC(=O)Cc2ccc(F)c(Cl)c2)n(C2CCCCC2)n1`, the synaptosome phagocytic index was found to be 0.77.

For the compound `Cc1cc(-c2nncc3c(C(C)(C)C)c(OCc4ncnn4C)nn23)no1`, the synaptosome phagocytic index was found to be 0.814.

Take `Clc1ccc2c(c1)C(N1CCNCC1)=Nc1ccccc1O2` [Amoxapine]: the synaptosome phagocytic index is 0.463.

As for `CN(C)CCC=C1c2ccccc2C=Cc2ccccc21` [Cyclobenzaprine_(hydrochloride)], the synaptosome phagocytic index was found to be 0.59.

On to `CC(C)Nc1cccnc1N1CCN(C(=O)c2cc3cc(NS(C)(=O)=O)ccc3[nH]2)CC1` [Delavirdine_(mesylate)], for which the synaptosome phagocytic index turned out to be 0.749.

As to `CNNCc1ccc(C(=O)NC(C)C)cc1` [Procarbazine_(Hydrochloride)], the synaptosome phagocytic index came to 1.1.

In the case of `CC1(C)O[C@@H]2[C@@H](CO[C@@]3(COS(N)(=O)=O)OC(C)(C)O[C@@H]23)O1` [Topiramate], the synaptosome phagocytic index came out at 1.08.

In the case of `O=C1NC(c2ccccc2)(c2ccccc2)C(=O)N1COP(=O)(O)O` [Fosphenytoin_(disodium)], the synaptosome phagocytic index worked out at 0.487.

Consider `C[C@H]1COc2c(N3CCN(C)CC3)c(F)cc3c(=O)c(C(=O)O)cn1c23` [Levofloxacin], for which the synaptosome phagocytic index stood at 1.16.

On to `O=c1c(-c2ccc(O)cc2)coc2cc(O)ccc12` [Daidzein], for which the synaptosome phagocytic index is 0.94.

Regarding `O=c1n(CCCN2CCN(c3cccc(Cl)c3)CC2)nc2ccccn12` [Trazodone_(hydrochloride)], the synaptosome phagocytic index was found to be 1.39.

For the compound `O=C(O)[C@H]1CSC(c2nc3cc4c(cc3s2)NCC4)=N1`, the synaptosome phagocytic index was 0.923.

In the case of `CC[C@H](CO)Nc1nc(NCc2ccccc2)c2ncn(C(C)C)c2n1` [Seliciclib], the synaptosome phagocytic index was 0.569.

With `Cc1cc(Oc2cncnc2)cc(C(=O)Nc2ccc(F)cn2)n1` [Auglurant], the synaptosome phagocytic index stood at 1.03.

Consider `CC(C)(C)c1cnc(CSc2cnc(NC(=O)C3CCNCC3)s2)o1`, for which the synaptosome phagocytic index was 0.572.

As to `CCCN[C@H]1CCc2nc(N)sc2C1` [Pramipexole_(dihydrochloride)], the synaptosome phagocytic index was 0.906.

For the compound `CCC(=O)NCC[C@@H]1CCc2ccc3c(c21)CCO3` [Ramelteon], the synaptosome phagocytic index turned out to be 0.767.

Regarding `Cc1ncc([N+](=O)[O-])n1CCO` [Metronidazole], the synaptosome phagocytic index was found to be 0.51.

For `CCCc1nc(C)c2c(O)nc(-c3cc(S(=O)(=O)N4CCN(CC)CC4)ccc3OCC)nn12` [Vardenafil_(hydrochloride)], the synaptosome phagocytic index came out at 1.16.

As for `COc1ccccc1OCC(O)COC(N)=O` (stereo not given) [Methocarbamol], the synaptosome phagocytic index is 0.902.

In the case of `CCN1CCN(C(=O)N[C@@H](C(=O)N[C@@H]2C(=O)N3[C@@H]2SC(C)(C)[C@@H]3C(=O)O)c2ccccc2)C(=O)C1=O` [Piperacillin_(sodium)], the synaptosome phagocytic index is 1.13.

As to `CNCCC=C1c2ccccc2CCc2ccccc21` [Nortriptyline_(hydrochloride)], the synaptosome phagocytic index amounted to 0.487.

For `O=C(CCCN1CCC(O)(c2ccc(Cl)cc2)CC1)c1ccc(F)cc1` [Haloperidol], the synaptosome phagocytic index turned out to be 1.05.

For `O=NN(CCCl)C(=O)NC1CCCCC1` [Lomustine], the synaptosome phagocytic index came to 0.897.

As for `CCn1ncc2c(NC3CCOCC3)c(-c3nnc(Cc4sc(C)nc4C)o3)cnc21`, the synaptosome phagocytic index turned out to be 0.266.

With `CS(=O)(=O)c1ccc(C2=C(c3ccccc3)C(=O)OC2)cc1` [Rofecoxib], the synaptosome phagocytic index stood at 1.08.

Regarding `COc1ncc(F)cc1CNc1ccc(Cc2c[nH]c3ncc(C)cc23)c(F)n1` [PLX5622_(hemifumarate)], the synaptosome phagocytic index came out at 0.966.

For the compound `NC1CCN(c2cccc(Cl)n2)CC1`, the synaptosome phagocytic index stood at 0.648.

`O=C(CCCCCCC(=O)Nc1ccccc1)NO` [Vorinostat]: the synaptosome phagocytic index was 0.0904.

Regarding `CNCCCN1c2ccccc2CCc2ccccc21` [Desipramine_hydrochloride], the synaptosome phagocytic index came to 1.13.

Consider `NC(=O)c1cccc(-c2cccc(OC(=O)NC3CCCCC3)c2)c1`, for which the synaptosome phagocytic index stood at 0.86.

With `CC(=O)[C@H]1CC[C@H]2[C@@H]3CC=C4C[C@@H](OS(=O)(=O)O)CC[C@]4(C)[C@H]3CC[C@]12C` [Pregnenolone_monosulfate], the synaptosome phagocytic index is 0.895.

In the case of `N[C@H](C(=O)O)[C@H](O)c1ccc(O)c(O)c1` [Droxidopa], the synaptosome phagocytic index was found to be 0.507.

Turning to `C[C@H]1[C@H](NC(=O)/C(=N\OC(C)(C)C(=O)O)c2csc(N)n2)C(=O)N1S(=O)(=O)O` [Aztreonam], the synaptosome phagocytic index stood at 0.528.

In the case of `CC(C)OC(=O)NC1CCN(Cc2cc(Cl)c3cccnc3c2O)CC1`, the synaptosome phagocytic index is 0.609.

Consider `CC(C)[C@H]1C(=O)N[C@@H](CCCNC(=N)N)C(=O)NCC(=O)N[C@@H](CC(=O)O)C(=O)N[C@H](Cc2ccccc2)C(=O)N1C` [Cilengitide], for which the synaptosome phagocytic index was 1.09.
